SMILES strings stand for the structures. Results filed as inconclusive are left out. Activity calls are given as the source filed them. The call rests on the fitted dose curve; in most records, active means well fitted cell-killing curve with a large enough effect; inconclusive means small, poorly fitted or top-dose-only effect, or effect the other way; inactive means no such curve, though single readings can be large or run the other way. Residues, ends and D or L forms follow the SMILES beside them. *: point of attachment. Cbz = O=C(OCc1ccccc1)*
Potency means the concentration at half of the fitted maximal effect.

A short description of the assay: qHTS of pediatric cancer cell lines to identify multiple opportunities for drug repurposing: Confirmatory screen for NB-EBc1 cells (AID 1347115).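 Further: cells exposed to compound for 48 h before the viability read; nearly all actives have a fitted effect of over 45% in size.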 To be noted: NB-EBc1 neuroblastoma cells, viability (cytotoxicity); series mostly up to 45.9 µM. From the text: Drug repurposing or repositioning has been offered as a strategy for drug development in oncology programs. This approach has special potential for childhood cancers and other rare or orphan diseases, where the expected return on new drug development has been a disincentive to pharmaceuticals.
In this project we exploit the poly-pharmacology of drugs to discover new indications via phenotypic screening of a panel of 19 well-characterized cell lines derived from solid tumors seen in children and adolescents. The goal is to identify approved drugs with previously unrecognized anticancer properties that has the potential to reveal new mechanisms and biological processes involved in carcinogenesis or drug resistance. We employed a titration-based paradigm (quantitative high-throughput screening or qHTS), where all compounds were tested at multiple concentrations for their effect on cell viability. Concentration-response curves (CRCs) were derived directly from the primary screen, and both potency and efficacy values were used to identify compounds with robust bioactivity profiles. We screened the NIH Chemical Genomics Center (NCGC) Pharmaceutical Collection (NPC) and Mechanism Interrogation Plate (MIPE) small molecule collections of approved and investigational compounds against these cell lines; and measured metabolically active cells after 48 hours of compound treatment as a proxy for cell viability.
Assay Submitter: Nathalia J. Martinez, National Center for Advancing Translational Sciences, National Institutes of Health, Rockville, MD, USA; email: natalia.martinez@nih.gov
[1] Shen, M et al. Quantitative high-throughput phenotypic screening of pediatric cancer cell lines identifies multiple opportunities for drug repurposing. Oncotarget 2017 Dec 19;9(4):4758-4772. PMID 29435139.
The cells were obtained from University of North Carolina (UNC), Pediatric Preclinical Testing Program (PPT), and Coriell Institute (CI).
qHTS cell viability assay:
Cells were assayed in growth media at a density of 500-1,000 cells/well. Five microliters of cells were dispensed into 1,536-well, white, solid-bottom, TC-treated plates (Greiner Bio One) using a multidrop dispenser and incubated at 37 degrees C, 5% CO2, under a humidified atmosphere for 5 hours. Twenty-three nanoliters of compounds and controls (neutral control DMSO or positive control bortezomib at final concentration of 2.3 µM) were subsequently transferred by Kalypsys pintool. For primary screens, the MIPE collection was tested at 11-point dilutions (final concentrations range from 0.78 nM to 46 µM) and the NPC collection at 8-point dilutions (final concentrations range from 0.59 nM to 46 µM). Compounds tested in follow-up screens were assayed at 11-point dilutions. Cells were incubated for 48 hours, followed by addition of 3 µL of CellTiter-Glo (Promega). After a 15 min incubation at room temperature, samples were analyzed for luminescence intensity using a ViewLux High-throughput CCD imager equipped with clear filters.
Background: In qHTS, concentration-response curves come from the screen itself.
As to `CC(=O)N1CCN(c2ccc(OCc3nn(C)c(C)c3-c3cccc4c(CCCOc5cccc6ccccc56)c(C(=O)O)n(Cc5cccnc5)c34)cc2)CC1`, the Potency entry was “inactive”.
With `N#Cc1c(C2CCNCC2)cc(-c2c(O)cccc2OCC2CC2)nc1N`, the Potency entry was “inactive”.
The figure for `CN[C@@H]1C[C@H]2O[C@@](C)([C@H]1OC)n1c3ccccc3c3c4c(c5c6ccccc6n2c5c31)C(=O)N[C@H]4O` is 2.61 µM (active); for `CC(=O)NCC(=O)N1[C@H]2CC[C@H]1c1cc(Nc3ncc(C(F)(F)F)c(NC4CCC4)n3)ccc12` it is 9.27 µM (active).
Next, `COc1ccc2c(c1OC)C(=O)OC2[C@H]1c2c(cc3c(c2OC)OCO3)CCN1C` (stereo not given in full): “inactive”.
The figure for `COc1ccc(S(=O)(=O)Nc2cccnc2Nc2ccc(O)cc2)cc1` is 2.33 µM (active); for `CCN(CC)CCNC(=O)c1c(C)[nH]c(C=C2C(=O)Nc3ccc(F)cc32)c1C` it is “inactive”; for `Cc1nc(NC(=O)N2CCC[C@@H]2C(N)=O)sc1-c1ccnc(C(C)(C)C(F)(F)F)c1` it is 16.5 µM (active).
Take `C[C@H](NCc1ccc2c(c1)nc(NC(=O)c1ccc(-c3cn[nH]c3)s1)n2CCc1ccccc1)C(C)(C)C`: the Potency was 1.31 µM (active).
For `COC(=O)C=CC(=O)OC`, the Potency was 20.8 µM (active).
As for `CCc1cc(C(C)=NOCc2ccc(C3CCCCC3)c(C(F)(F)F)c2)ccc1CN1CC(C(=O)O)C1`, the Potency result is “inactive”.
Next, `CN(CC(=O)N(Cc1ccc(C2CCCCC2)cc1)c1ccc(C(=O)O)c(O)c1)S(=O)(=O)c1c(F)c(F)c(F)c(F)c1F`: “inactive”; `COc1cccc2c1C(=O)c1c(O)c3c(c(O)c1C2=O)C[C@@](O)(C(=O)CO)C[C@@H]3O[C@H]1C[C@H](N)[C@H](OC2CCCCO2)[C@H](C)O1` (stereo not given in full): 1.65 µM (active).
On to `COc1ccc(C(C)=O)c(O)c1`, for which the Potency result was “inactive”.
Regarding `Cc1cnc(Nc2ccc(CN3CCOCC3)cc2)nc1Nc1cccc(S(=O)(=O)NC(C)(C)C)c1`, the Potency was 10.4 µM (active).
Next, `C=CC(=O)Nc1ccc2ncnc(Nc3ccc(OCc4cccc(F)c4)c(Cl)c3)c2c1`: 20.8 µM (active); `COC[C@H](NC(=O)c1cnc(C)s1)C(=O)N[C@@H](COC)C(=O)N[C@@H](Cc1ccccc1)C(=O)[C@@]1(C)CO1`: 0.208 µM (active); `CO[C@@H]1[C@@H](O)[C@H](O)[C@@H](n2c3c(Cl)cccc3c3c4c(c5c6cccc(Cl)c6[nH]c5c32)C(=O)NC4=O)O[C@@H]1CO`: 1.47 µM (active).
The entry for `COc1cc(C[C@@H](CO)[C@H](CO)Cc2ccc(O)c(OC)c2)ccc1O` is “inactive”; for `Cn1cnc(=N)c2[nH]cnc21` it is “inactive”.
The figure for `Nc1ncn([C@@H]2O[C@H](CO)[C@@H](O)[C@@H]2O)c(=O)n1` is 13.1 µM (active); for `C[C@@]12C(=O)OC(=O)[C@@]1(C)C1CCC2O1` it is 2.08 µM (active); for `O=C(Nc1cc2cc[nH]c2cn1)c1ccccc1` it is 16.5 µM (active).
Consider `C=CCNC1=C2C[C@@H](C)C[C@H](OC)[C@@H](O)[C@@H](C)C=C(C)[C@H](OC(N)=O)[C@@H](OC)C=CC=C(C)C(=O)NC(=CC1=O)C2=O`, for which the Potency was 7.37 µM (active).
Next, `CCS(=O)(=O)Nc1ccc2[nH]c(O)c(C(=Nc3ccc(CN4CCCCC4)cc3)c3ccccc3)c2c1`: 4.65 µM (active).
The figure for `Cc1cnc(Nc2ccc(N3CCN(C)CC3)cc2)nc1Nc1cccc(S(=O)(=O)NC(C)(C)C)c1` is 14.7 µM (active).
For `CC(C)C[C@@H](C=O)NC(=O)[C@H](CC(C)C)NC(=O)[C@H](CC(C)C)NC(=O)OCc1ccccc1` (Cbz-Leu-Leu-Leu-aldehyde), the Potency was 1.47 µM (active).
Consider `CC(C)C[C@H](NC(=O)[C@@H](NC(=O)c1cccc(-c2ccccc2)n1)[C@@H](C)O)B(O)O`, for which the Potency is 0.0585 µM (active).
The entry for `C[N+](C)([O-])CCNc1ccc(NCC[N+](C)(C)[O-])c2c1C(=O)c1c(O)ccc(O)c1C2=O` is “inactive”; for `CC(C)(O)Cn1c(NC(=O)c2ccc(-c3cn[nH]c3)s2)nc2cc(CN3CCOCC3)ccc21` it is 1.04 µM (active).
Next, `CC(=O)[C@]1(O)Cc2c(O)c3c(c(O)c2[C@@H](O[C@H]2C[C@H](N)[C@@H](O)[C@H](C)O2)C1)C(=O)c1ccccc1C3=O`: 0.465 µM (active); `N#CNC(=NCCCCCCOc1ccc(Cl)cc1)Nc1ccncc1`: 0.0414 µM (active).
`C[C@H]1[C@@H](OC(=O)CCC(=O)O)O[C@@H]2O[C@@]3(C)CC[C@@H]4[C@H](C)CC[C@@H]1[C@@]24OO3`: the Potency was 5.22 µM (active).
The figure for `CCC(C=C[C@@H]1OC(=O)C=C[C@H]1C)=C[C@H](C)CC=CC(C)=C[C@@H](C)C(=O)[C@@H](C)[C@H](O)[C@@H](C)CC(C)=CC(=O)O` is 0.0361 µM (active).
Consider `O=C(C=CC=Cc1ccc2c(c1)OCO2)N1CCCCC1`, for which the Potency result is “inactive”.
The entry for `O=C(O)C[C@H](O)C[C@H](O)C=Cc1c(C2CC2)nc2ccccc2c1-c1ccc(F)cc1` is “inactive”; for `C[C@@H](Oc1ccc2[nH]nc(C=Cc3cnn(CCO)c3)c2c1)c1c(Cl)cncc1Cl` it is 13.1 µM (active); for `NS(=O)(=O)OC[C@@H]1C[C@@H](n2ccc3c(N[C@H]4CCc5ccccc54)ncnc32)C[C@H]1O` it is “inactive”.
The figure for `COc1ccc(C=Cc2cc(OC)c(OC)c(OC)c2)cc1NC(=O)[C@H](N)CO` is 0.0522 µM (active); for `C=CC(=O)Nc1cccc(Nc2nc(NC3CCC(N(C)C)CC3)nc3c2ncn3C(C)C)c1` (stereo not given) it is 7.37 µM (active).

The record behind these values is PubChem BioAssay (NCATS).
